# Laboratory results published in publication PMC4336329 (PLoS ONE, 2015).
# The campaign covered roughly 310,000 compounds. About 14,000 (4.5%) showed an effect of 50% or more. The effect is printed as a negative number. Many of the other results were omitted from the sample, so strong results are more common in it than they were.
# Molecular target: human ether-à-go-go-related gene (hERG) potassium channel (human, UniProt Q12809)
# Test: primary screen, population patch clamp on CHO cells stably expressing hERG; higher = less effect of the substance
# 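Also: peak tail current of the secondary pulse compared with the same well before compound.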
# human ether-à-go-go-related gene (hERG) potassium channel, sequence (Q12809 whole entry, looked up): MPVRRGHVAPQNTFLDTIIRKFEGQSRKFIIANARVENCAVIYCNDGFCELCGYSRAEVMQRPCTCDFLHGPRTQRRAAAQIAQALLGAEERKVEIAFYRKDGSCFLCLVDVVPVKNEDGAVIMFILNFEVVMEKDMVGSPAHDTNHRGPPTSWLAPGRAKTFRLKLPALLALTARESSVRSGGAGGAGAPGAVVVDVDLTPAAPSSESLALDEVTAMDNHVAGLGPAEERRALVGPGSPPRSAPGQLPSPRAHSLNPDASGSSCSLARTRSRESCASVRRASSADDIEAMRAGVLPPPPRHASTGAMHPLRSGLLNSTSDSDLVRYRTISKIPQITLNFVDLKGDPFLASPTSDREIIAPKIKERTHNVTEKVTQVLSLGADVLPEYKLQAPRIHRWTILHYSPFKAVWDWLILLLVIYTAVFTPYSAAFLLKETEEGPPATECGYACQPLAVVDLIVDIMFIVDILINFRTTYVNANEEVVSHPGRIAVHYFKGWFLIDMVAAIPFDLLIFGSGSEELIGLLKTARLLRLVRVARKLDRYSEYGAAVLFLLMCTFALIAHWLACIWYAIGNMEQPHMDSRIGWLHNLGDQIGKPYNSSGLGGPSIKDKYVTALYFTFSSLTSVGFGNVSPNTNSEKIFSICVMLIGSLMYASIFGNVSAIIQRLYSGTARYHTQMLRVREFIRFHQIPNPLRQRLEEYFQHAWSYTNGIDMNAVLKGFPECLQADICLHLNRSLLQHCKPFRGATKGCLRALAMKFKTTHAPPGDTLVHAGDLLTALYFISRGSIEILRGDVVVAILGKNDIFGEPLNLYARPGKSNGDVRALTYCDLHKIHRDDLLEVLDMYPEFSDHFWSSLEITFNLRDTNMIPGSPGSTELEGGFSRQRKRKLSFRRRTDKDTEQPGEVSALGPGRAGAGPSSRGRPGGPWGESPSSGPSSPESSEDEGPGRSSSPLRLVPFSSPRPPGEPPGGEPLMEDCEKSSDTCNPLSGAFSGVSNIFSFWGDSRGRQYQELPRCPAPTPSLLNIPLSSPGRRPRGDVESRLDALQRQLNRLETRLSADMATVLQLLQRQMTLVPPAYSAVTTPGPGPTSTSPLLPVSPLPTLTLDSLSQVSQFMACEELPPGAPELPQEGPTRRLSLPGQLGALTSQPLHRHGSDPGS
row,Structure (SMILES),"hERG current change (%, negative = inhibition) at 10uM [%]"
1,CCN1CCN(C(=S)Nc2cc(C(=O)OC)ccc2C(=O)OC)CC1,16.9
2,COc1ccc(CNc2nc3ccccc3n2CCN2CCCCC2)cc1,-59.7
3,COc1cc2cc(CCCOC(=O)c3ccc(C#N)cc3)oc(=O)c2cc1OC,-65
4,CCOc1ccc(N2CC(C(=O)N3CC(C)OC(C)C3)CC2=O)cc1 (stereo not shown),20
5,CC(O)(CS(=O)(=O)Cc1ccccc1)C(=O)Nc1cccc(C(F)(F)F)c1 (stereo not shown),1.72
6,COC(=O)c1noc(-c2ccc(C)cc2)n1,-3.95
7,CCOC(=O)C1=NN(C(=O)c2cccc(Br)c2)C(O)(C(C)(C)C)C1 (stereo not shown),-57.6
8,CCN(CC)CCNC(=O)c1ccccc1N,-5.76
9,O=C(Nc1ccc(F)cc1)C(c1ccccc1)N1CCN(CC(=O)N2CCOCC2)CC1 (stereo not shown),-52.1
10,CCN(CC)CC(=O)Nc1cc(N(C)C)nc2ccccc12.O=C(O)C(=O)O,-35.3
11,CCOc1ccc(C(C)(N)C(=O)O)cc1 (stereo not shown),-2.39
12,CN1CCN(S(=O)(=O)c2ccc(Nc3ccc(F)cc3)c([N+](=O)[O-])c2)CC1,-51.3
13,O=C(NCC(=O)N1CCN(C(=O)c2ccccc2)CC1)c1ccccc1,5.05
14,O=C(C1CCN(c2nnc(-n3cccc3)s2)CC1)N1CCN(Cc2ccc3c(c2)OCO3)CC1,-68.2
15,Cc1ccccc1C(=O)Nn1cnnc1,3.49
16,CC1C/C(=C\c2cccnc2)C(=O)/C(=C/c2cccnc2)C1 (stereo not shown),-63.1
17,O=C(CSC(=S)N1CCCC1)c1ccccc1,4.99
18,CCN(CC)CC(=O)Nc1ccc(Oc2ccc(NC(=O)CN(CC)CC)cc2)cc1,17.1
19,CC1=CN2C(=N)/C(=C/c3ccc(Sc4ccc(C)cc4)o3)C(=O)N=C2S1,10.1
20,COc1ccc(CCN(C)C(=S)Nc2cccc(C)c2)cc1OC,5.19
21,O=C(CN1C(=O)CSC1=O)c1ccccc1,1.83
22,CC(NC(=O)CCNC(=O)c1ccc(Br)cc1)c1ccc(S(N)(=O)=O)cc1 (stereo not shown),15.3
23,C/C(=N\NC(=O)C(C)Sc1ccccc1)c1ccc([N+](=O)[O-])cc1 (stereo not shown),-3.27
24,O=C(NCc1ccccn1)C1CCCN(Cc2cnn(-c3ccccc3)c2-n2cccc2)C1 (stereo not shown),-24.5
25,COCCCn1c(=N)c(C(=O)NCc2ccc3c(c2)OCO3)cc2c(=O)n3ccccc3nc21,-83.5

row,Structure (SMILES),"hERG current change (%, negative = inhibition) at 10uM [%]"
1,CC(=O)Oc1c(C(=O)c2nnc(C)o2)c(=O)n(Cc2ccccc2)c2ccccc12,1.56
2,CC(=O)N1CCc2c(sc(NC(=O)C3CCCN3S(=O)(=O)c3cccs3)c2C(N)=O)C1 (stereo not shown),-2.88
3,Cl.N=c1n(CCN2CCCCC2)c2ccccc2n1CC(O)c1cccc(Br)c1 (stereo not shown),-63.2
4,CCC(C)(C)c1ccc(OCC(=O)N(C)C)c(C(C)(C)CC)c1,-4.24
5,COc1ccc(C(=O)Nc2ccc(S(=O)(=O)Nc3nccnc3OC)cc2)cc1,8.73
6,CC(=O)N1CCN(CC(=O)Nc2ccccc2C(=O)NCc2ccc(C)cc2)CC1,-25.4
7,CCOC(=O)N1CCC(n2c(SCC(=O)N3CCCC3)nc3ccccc3c2=O)CC1,-20.9
8,Cc1ccc(NC(=O)c2oc3ccc(S(=O)(=O)N4CCOCC4)cc3c2C)c(C)c1,5.03
9,Cc1ccc(CN2C3CCCC2CC(NC(=O)c2ccc(C)cc2)C3)cc1 (stereo not shown),-77.7
10,O=C(C1CCCN(S(=O)(=O)c2cccs2)C1)N1CCN(C2CCCCC2)CC1 (stereo not shown),-24.6
11,Cl.N=c1c2c(n(Cc3ccc(Cl)c(Cl)c3)c3c1CCC3)CCCC2,-15.8
12,Nc1c2c(nc3c1CCCC3)CCCC2.O=C(O)c1cc[nH]c(=O)c1,-10.1
13,Cc1cccc(N2CCc3c2nc2ccc(Br)cc2c3N)c1.Cl,6.56
14,CC(=O)Nc1cccc(C(=O)NCC2(N3CCCCC3)CCCCC2)c1,19.4
15,O=C(C1CCCN(S(=O)(=O)c2ccc(Br)cc2)C1)N1CCN(Cc2ccccc2)CC1 (stereo not shown),-55.1
16,CSc1ccc(CNC(=O)c2ccc(NC(=O)C3=CSCCO3)cc2)cc1,28.4
17,O=C(COC(=O)c1ccccc1F)Nc1cc(S(=O)(=O)N2CCOCC2)ccc1N1CCCC1,-13.5
18,Nn1c(SCC(=O)Nc2ccc3c(c2)OCO3)nnc1C1CC1,7.91
19,C=C(Br)Cn1c(CCCC)nc2ccccc21,-21.6
20,O=C(CN1CCN(c2ccccc2)CC1)Nc1ccc(OCc2ccccc2)cc1,2.44
21,CCn1cc(CN2CCc3c([nH]c4ccccc34)C2c2ccc(F)c(OC)c2)c(C)n1 (stereo not shown),6.94
22,CCOP(=O)(c1ccccc1)c1nc(-c2ccc(F)cc2)oc1N1CCCCC1 (stereo not shown),-56.6
23,CC(C(=O)N1CCN(c2ccccc2)CC1)N1C(=O)C2CC=CCC2C1=O (stereo not shown),7.43
24,COc1ccc([N+](=O)[O-])cc1N(CC(O)CN1CCOCC1)S(=O)(=O)c1ccccc1 (stereo not shown),20
25,Cc1ccc(N2C(=O)CC(=O)NC2=O)cc1,-16.9

row,Structure (SMILES),"hERG current change (%, negative = inhibition) at 10uM [%]"
1,O=C(COC(=O)c1ccc(F)cc1F)NC1CC1,23
2,Cn1ccs/c1=N\S(=O)(=O)c1ccc(C(C)(C)C)cc1,-11.5
3,COc1ccc(Nc2ncnc3ccc(C)cc23)cc1,-3.17
4,Cc1ccc(NC2c3ccccc3C(=O)N2c2cccnc2)cc1 (stereo not shown),-21.5
5,COc1ccc(C(=O)CN2CCN(CCN3C(=O)c4cccc5cccc(c45)C3=O)CC2)cc1,-26.5
6,COc1ccc(-c2nnn(Cc3nn[nH]n3)n2)cc1OC,3.25
7,O=C(c1ccco1)N(Cc1cccc(F)c1)C1CCS(=O)(=O)C1 (stereo not shown),-5.78
8,COc1ccc(CCN2C(=O)C3C4CC(C5C(C(=O)N/N=C\c6ccc(Cl)cc6)=NOC45)C3C2=O)cc1OC (stereo not shown),-67.7
9,COC(=O)CN1C(C)=Nc2ccc(C)cc2C1c1ccccc1 (stereo not shown),-43.1
10,CC(=O)c1ccc(-n2c(CCC(=O)O)ccc2-c2cccs2)cc1,-0.766
11,OC(CCCN1CCC(O)(c2ccc(Cl)cc2)CC1)c1ccc(F)cc1 (stereo not shown),-75.7
12,Cc1ccc(S(=O)(=O)NCC(=O)N(CC2CCCO2)C(C(=O)NC2CCCCC2)C(C)C)cc1 (stereo not shown),-52.7
13,CCOc1ccc(-c2n[nH]c(C)c2Oc2ccc(OC)cc2)c(O)c1,-6.31
14,CN(C)C(=O)Oc1cccc(OCc2n(C)c3ccccc3[n+]2C)c1.[Cl-],14.7
15,CCOC(=O)N1CCN(Cc2nc(Cc3cccc(C(F)(F)F)c3)no2)CC1,-15
16,Clc1ccc(-c2noc(/C=C/c3ccccc3)n2)cc1,18.2
17,CCc1ccccc1OCCCCN1CCCC1.O=C(O)C(=O)O,-40
18,Cl.c1ccc(CC2=NCCN2)cc1,7.57
19,CCn1c(SCC(=O)N/N=C/c2ccccc2OCC(=O)O)nnc1-c1ccccc1,5.58
20,Cc1cc(C)c(OCCN(C)C)c(Cl)c1.O=C(O)C(=O)O,-21.1
21,COCCN(CCOC)S(=O)(=O)c1ccc(NC(=O)c2cnccn2)cc1,13.1
22,COc1cc(Cc2ccc(N)c(OC)c2)ccc1N,11.1
23,Cn1nnnc1SCC(=O)Nc1ccc(S(=O)(=O)N2CCOCC2)cc1,3.21
24,Cc1ccsc1C(=O)C1CCCN(Cc2cn(C)nc2C)C1 (stereo not shown),-40.9
25,CCN(CC)CCCn1c(=S)[nH]c2ccc(Cl)cc2c1=O,-63.7

row,Structure (SMILES),"hERG current change (%, negative = inhibition) at 10uM [%]"
1,CCOC(=O)C1CCCN(Cc2nc(Cc3ccccc3Cl)no2)C1 (stereo not shown),-14.1
2,O=C(Nc1ccccc1N1CCN(c2ccccc2)CC1)c1cccc(F)c1,-8.05
3,Clc1ccc(Cl)c(OCCCCN2CCNCC2)c1.O=C(O)C(=O)O,-17.4
4,CCN1CCc2c(OCC(=O)N3CCCCC3)cccc2C1=O,5.33
5,Cc1ccc(NC(=O)CNC(=O)c2cccs2)c(O)c1,15.1
6,COCCNC(=O)CN1C2CCC1CC(O)(c1cccnc1)C2 (stereo not shown),0.682
7,O=C(Nc1ccc2c(c1)OCO2)c1ccccc1SCC(=O)N1CCCC1,5.23
8,O=C(COc1cccc(-n2cnnn2)c1)N1CCOCC1,2.13
9,Cc1ccc2cc(C#N)c(N3CCN(C)CC3)nc2c1,2.75
10,CCN(CC)CC#CCC(O)(c1ccccc1)c1ccccc1,-25.1
11,CCC(=O)Nc1cc(-c2nn(C)c(=O)c3ccccc23)ccc1OC,-11.4
12,Cc1ccc(CN(Cc2ccccn2)C(=O)Nc2c(F)cccc2F)cc1,-0.968
13,CCOc1cc(CNCCN(C)C)c(Cl)cc1OCC(=O)NCCc1ccccc1.Cl,-10.8
14,CC(=O)c1cccc(NC(=O)CCCN(C)S(=O)(=O)c2ccc(F)cc2)c1,-2.1
15,COc1ccc(NC(C)=O)cc1NS(=O)(=O)c1ccc2c(c1)OCCO2,21.4
16,CC(C)(CNC(=O)c1cc(-c2ccc(Cl)s2)nc2ccccc12)N1CCOCC1,-55.1
17,CCOC(=O)N1CCC(N2CCCC(C(=O)c3cccc(OC(C)C)c3)C2)CC1 (stereo not shown),-76.8
18,CC(NC(=O)C[n+]1cccc(Br)c1)c1ccccc1.[Cl-] (stereo not shown),17.6
19,O=C(c1ccc(F)cc1)C1CCN(C(=O)c2ccccc2)CC1,-9.13
20,CCOC(=O)N1CCN(C(=O)CSc2nnc(COc3ccc(Cl)cc3)o2)CC1,-37.8
21,O=[N+]([O-])c1ccc(Cl)cc1NCCCN1CCOCC1,0.725
22,Cc1ccc(C(=O)N2CCN(c3ccc([N+](=O)[O-])c(NCc4ccco4)c3)CC2)cc1,-50.5
